Test results taken from PubChem BioAssay (Tox21).
Results filed as inconclusive are left out. The source made the active and inactive calls. Calls follow the shape of the dose curve; as a rule, active = well fitted cell-killing curve with a large enough effect in the repeat runs; inconclusive = weak or mixed curves, or effect the other way; inactive = no such curve, though single readings can be large or run the other way.

Assay: qHTS assay to identify small molecule agonists of the vitamin D receptor (VDR) signaling pathway - cell viability counter screen (AID 743224)
Conditions: VDR-bla HEK293T viability, CellTiter-Glo luminescence, 16 h; series mostly up to 62.6 µM
Summary of the method: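 VDR-bla cells, 4 h after plating, exposed to compounds for 16 h at 37C; viability then read in the same wells as CellTiter-Glo luminescence after 30 min at room temperature, following the bla FRET read.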
Also: nearly all actives have a fitted effect of over 50% in size.

| SMILES | outcome |
| --- | --- |
| CC(C)C#N | inactive |
| CC1OC(C)OC(C)O1 (stereo unspecified) | inactive |
| Cc1cccc([N+](=O)[O-])c1 | inactive |
| Cc1ccc([N+](=O)[O-])cc1C | inactive |
| CCC[N+](=O)[O-] | inactive |
| COP(N)(=O)SC (stereo unspecified) | inactive |
| O=c1[nH]c(=O)[nH]c(=O)[nH]1 | inactive |
| O=NN1CCCCCCC1 | inactive |
| CCCCCCCCCl | inactive |
| C#CC(C)(C)NC(=O)c1cc(Cl)cc(Cl)c1 | inactive |
| O=C(O)c1ccccn1 | inactive |
| C1CN2CCN1CC2 | inactive |
| OC(O)C(Cl)(Cl)Cl | inactive |
| O=S(=O)(c1ccc(Cl)cc1)c1cc(Cl)c(Cl)cc1Cl | inactive |
| CNC(=O)Oc1ccccc1OC(C)C | inactive |
| C#CCN(C)[C@H](C)Cc1ccccc1 | inactive |
| CCNc1nc(NC(C)(C)C)nc(SC)n1 | inactive |
| OCCN(CCO)CCO | inactive |

| SMILES | outcome |
| --- | --- |
| BrCCBr | inactive |
| O=S(=O)(c1ccc(O)cc1)c1ccc(O)cc1 | inactive |
| Nc1ccc(Oc2ccc(N)cc2)cc1 | inactive |
| CC(C)(Cl)Cl | inactive |
| Nc1ccccc1C(=O)O | inactive |
| C=CCO | inactive |
| c1ccc2c(c1)oc1ccccc12 | inactive |
| CC(C)=C[C@@H]1[C@@H](C(=O)OCc2coc(Cc3ccccc3)c2)C1(C)C | inactive |
| [O-][Cl+2]([O-])O | inactive |
| Nc1ccc(Cc2ccc(N)cc2)cc1 | inactive |
| CCCCOC(=O)c1ccccc1C(=O)OCCCC | inactive |
| COC(=O)c1ccccc1C(=O)OC | inactive |
| Clc1ccc(Cl)cc1 | inactive |
| O=C(NC(=O)c1c(F)cccc1F)Nc1cc(Cl)c(OC(F)(F)C(F)C(F)(F)F)cc1Cl (stereo unspecified) | inactive |
| c1cc2c3c(cccc3c1)CC2 | inactive |
| C=C(C)CCl | inactive |
| CC(NC(C)(C)C)C(=O)c1cccc(Cl)c1 (stereo unspecified) | inactive |
| c1ccc(OP(Oc2ccccc2)Oc2ccccc2)cc1 | inactive |

Assay: qHTS assay to identify small molecule antagonists of the vitamin D receptor (VDR) signaling pathway - cell viability counter screen (AID 743225)
Conditions: VDR-bla HEK293T viability, CellTiter-Glo luminescence, 16 h; series mostly up to 61 µM
Summary of the method: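 HEK293T VDR-bla; cpd + 1a,25-(OH)2D3 3 nM final, 16 h 37C/5% CO2; B/G FRET substrate 2 h RT; then CellTiter-Glo 30 min RT, luminescence.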

| SMILES | outcome |
| --- | --- |
| CC(C)C#N | inactive |
| CC1OC(C)OC(C)O1 (stereo unspecified) | inactive |
| Cc1cccc([N+](=O)[O-])c1 | inactive |
| Cc1ccc([N+](=O)[O-])cc1C | inactive |
| CCC[N+](=O)[O-] | inactive |
| COP(N)(=O)SC (stereo unspecified) | inactive |
| O=c1[nH]c(=O)[nH]c(=O)[nH]1 | inactive |
| O=NN1CCCCCCC1 | inactive |
| CCCCCCCCCl | inactive |
| C#CC(C)(C)NC(=O)c1cc(Cl)cc(Cl)c1 | inactive |
| O=C(O)c1ccccn1 | inactive |
| C1CN2CCN1CC2 | inactive |
| OC(O)C(Cl)(Cl)Cl | inactive |
| O=S(=O)(c1ccc(Cl)cc1)c1cc(Cl)c(Cl)cc1Cl | inactive |
| CNC(=O)Oc1ccccc1OC(C)C | inactive |
| C#CCN(C)[C@H](C)Cc1ccccc1 | inactive |
| CCNc1nc(NC(C)(C)C)nc(SC)n1 | inactive |
| OCCN(CCO)CCO | inactive |

| SMILES | outcome |
| --- | --- |
| BrCCBr | inactive |
| O=S(=O)(c1ccc(O)cc1)c1ccc(O)cc1 | inactive |
| Nc1ccc(Oc2ccc(N)cc2)cc1 | inactive |
| CC(C)(Cl)Cl | inactive |
| Nc1ccccc1C(=O)O | inactive |
| C=CCO | inactive |
| c1ccc2c(c1)oc1ccccc12 | inactive |
| [O-][Cl+2]([O-])O | inactive |
| Nc1ccc(Cc2ccc(N)cc2)cc1 | inactive |
| CCCCOC(=O)c1ccccc1C(=O)OCCCC | inactive |
| COC(=O)c1ccccc1C(=O)OC | inactive |
| Clc1ccc(Cl)cc1 | inactive |
| O=C(NC(=O)c1c(F)cccc1F)Nc1cc(Cl)c(OC(F)(F)C(F)C(F)(F)F)cc1Cl (stereo unspecified) | inactive |
| c1cc2c3c(cccc3c1)CC2 | inactive |
| C=C(C)CCl | inactive |
| CC(NC(C)(C)C)C(=O)c1cccc(Cl)c1 (stereo unspecified) | inactive |
| c1ccc(OP(Oc2ccccc2)Oc2ccccc2)cc1 | inactive |
